Screens from PubChem BioAssay.
This is one part of a sample in which hits are shown more often than they occur.
IDE exosite FP – exo-site inhibitors of human IDE, primary screen, biochemical, fluorescence anisotropy, probe displacement | z-score at 20 µM | 17,000 tested, 6.3% active | AID 1259349, 2017 | purified IDE, FL-6b probe fluorescence polarization; hits give low values;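 active means z-score of -3 or lower, meaning strong loss of probe binding signal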;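 further: His-tagged human IDE residues 42-1019 made in E. coli with 30 nM FL-6b probe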
Each line names hits and unclear results; the compound was inactive in the other large screens; ! = repeats disagree.

CCCC#Cc1ccc2c(c1)[C@@H]1[C@@H](CCN1S(=O)(=O)c1ccccc1C)[C@@H](CO)N2	none
O=C(c1ccccc1)N1CC(=O)N2[C@H](C1)[C@H](c1ccc(/C=C/c3ccccc3)cc1)[C@@H]2CO	none
COc1ccc2c3c(n(C)c2c1)[C@H](CO)N(Cc1cccnc1)CC31CCN(C(=O)NC(C)C)CC1	IDE exosite FP -3
CO[C@@H]1CN(C)C(=O)c2cc(NC(=O)c3ccc4c(c3)OCO4)ccc2OC[C@H](C)N(CCC(F)(F)F)C[C@@H]1C	none
C[C@@H](NC(=O)C[C@@H]1CC[C@H]2[C@@H](COc3ccc(NC(=O)C4CCOCC4)cc3C(=O)N2C)O1)c1ccccc1	none
O=C(Nc1ccccc1)N1CC(=O)N2[C@H](CO)[C@@H](c3ccc(C#CC4CC4)cc3)[C@@H]2C1	none
COc1ccc(-c2ccc([C@@H]3[C@@H](CO)N4C(=O)CN(C(=O)Cc5ccccn5)C[C@H]34)cc2)cc1	none
CN1c2ccc(Br)cc2[C@@H]2[C@@H](CCN2C(=O)C2CCC2)[C@@H]1CO	none
CN(C)C(=O)c1cccc(-c2ccc3c(c2)[C@H]2[C@H](CCN2Cc2nccs2)[C@@H](CO)N3)c1	none
CCC(=O)N1[C@@H]2c3ccc(-c4ccc(F)cc4)c(=O)n3C[C@@H]2[C@@H](CO)[C@@H]1C(=O)N(C)C	none
COc1cccc(C#Cc2ccc([C@H]3[C@H](CO)N4C(=O)CN(C(=O)Cc5cccnc5)C[C@@H]34)cc2)c1	IDE exosite FP -4.1
C(=C\c1ccc(C2[C@@H]3CN(Cc4ccccn4)C[C@H]2N3)cc1)/c1ccccc1 (some centres not stated)	IDE exosite FP -5.2
Cc1ccccc1-c1ccc(C2[C@@H]3CN(S(=O)(=O)c4ccccc4)C[C@H]2N3)cc1 (some centres not stated)	IDE exosite FP -10
O=C(C1CCOCC1)N1CC(=O)N2[C@@H](CO)[C@@H](c3ccc(C#CC4CCCCC4)cc3)[C@@H]2C1	none
O=C(c1cccnc1)N1CC(=O)N2[C@H](CO)[C@H](c3ccc(C#CCC4CCCC4)cc3)[C@@H]2C1	none
O=C1CN(Cc2ccccc2)C[C@H]2[C@@H](c3ccc(-c4ccccc4)cc3)[C@@H](CO)N12	none
CC(C)(O)C#Cc1ccc([C@H]2[C@@H](CO)N3CCCCN(C(=O)c4cccnc4)C[C@H]23)cc1	none
O=C(c1ccc(F)cc1)N1C[C@@H]2N[C@H](C1)C2c1ccc(/C=C/c2ccccc2)cc1 (some centres not stated)	IDE exosite FP -4.6!
Cc1ccccc1-c1ccc([C@@H]2[C@@H](CO)N3C(=O)CN(C(=O)c4cccnc4)C[C@@H]23)cc1	IDE exosite FP -13
O=C(Cc1ccccc1)N1CC(=O)N2[C@H](CO)[C@@H](c3ccc(C#CCc4ccccc4)cc3)[C@@H]2C1	none
COCC(=O)N1CCCCN2[C@@H](CO)[C@H](c3ccc(-c4ccc(OC)cc4)cc3)[C@@H]2C1	none
O=C(C[C@H]1CC[C@H](NC(=O)c2cccnc2)[C@H](CO)O1)NCc1ccc(Cl)c(Cl)c1	none
CCCC#Cc1ccc([C@@H]2[C@H]3CN(C(=O)c4ccccn4)CC(=O)N3[C@H]2CO)cc1	none
O=C(CC1CC1)N1CC(=O)N2[C@@H](CO)[C@H](c3ccc(C#Cc4ccccc4)cc3)[C@@H]2C1	IDE exosite FP -11
N#C[C@H]1[C@@H](c2ccccc2-c2ccccc2)[C@H](CO)N1C(=O)Cc1ccccc1	none
C(=C\c1ccc(C2[C@@H]3CN(Cc4nccs4)C[C@H]2N3)cc1)/c1ccccc1 (some centres not stated)	none
N#C[C@@H]1[C@H](c2ccccc2)[C@@H](CO)N1C(=O)Nc1cccc(F)c1	none
COCC(=O)N1CCCCN2[C@@H](CO)[C@H](c3ccc(-c4ccc(F)cc4)cc3)[C@@H]2C1	none
N#C[C@H]1[C@@H](c2ccccc2-c2ccccc2)[C@@H](CO)N1C(=O)Cc1ccncc1	none
CCCNC(=O)N1CC(=O)N2[C@H](CO)[C@@H](c3ccc(-c4ccc(F)cc4)cc3)[C@@H]2C1	none
O=C(NC1CCCCC1)N1CC(=O)N2[C@H](CO)[C@H](c3ccc(-c4cccc(F)c4)cc3)[C@@H]2C1	none
CN(C)C(=O)c1cccc(-c2ccc([C@@H]3[C@H]4CN(C(=O)C5CCCCC5)CC(=O)N4[C@H]3CO)cc2)c1	none
C[C@@H]1CCCCO[C@@H](CN(C)S(=O)(=O)c2cn(C)cn2)[C@H](C)CN([C@H](C)CO)C(=O)c2cc(N(C)C)ccc2O1	none
C/C=C/c1ccc([C@@H]2[C@@H](CO)N3C(=O)CN(C(=O)c4ccncc4)C[C@H]23)cc1	none
CCNC[C@H]1[C@@H](c2ccccc2)[C@@H](CO)N1C(=O)Cc1ccccn1	none
CCC(=O)N1CC2(C1)[C@H](c1ccc(-c3cccc(C)c3)cc1)[C@@H](CO)N2S(C)(=O)=O	none
Cc1ccccc1-c1ccc([C@@H]2[C@@H](CO)N3C(=O)CN(C(=O)c4cccnc4)C[C@H]23)cc1	none
COc1ccc(-c2ccc([C@@H]3[C@@H](CO)N4CCCCN(C(=O)NC(C)C)C[C@@H]34)cc2)cc1	IDE exosite FP -4.1
Cc1cccc(-c2ccc([C@H]3[C@@H](CO)N4CCCCN(C(=O)NC(C)C)C[C@H]34)cc2)c1	IDE exosite FP -13
O=S(=O)(c1ccccc1)N1[C@@H]2CNc3ccccc3[C@@H]2[C@@H]1CO	none
O=C(C1CCOCC1)N1CC(=O)N2[C@H](CO)[C@H](c3ccc(-c4ccccc4F)cc3)[C@H]2C1	IDE exosite FP -7.59
O=S(=O)(c1ccc(-c2ccccc2)cc1)N1C[C@@H]2N[C@H](C1)C2c1ccc(-c2ccncc2)cc1 (some centres not stated)	none
O=C(c1cccnc1)N1CC(=O)N2[C@@H](CO)[C@@H](c3ccc(/C=C/c4ccccc4)cc3)[C@@H]2C1	IDE exosite FP -8.6
N#C[C@H]1[C@H](c2ccc(C#Cc3ccccc3F)cc2)[C@H](CO)N1C(=O)C1CC1	none
CCC(=O)N1CCCCN2[C@H](C1)[C@H](c1ccc(C#Cc3ccccc3F)cc1)[C@@H]2CO	IDE exosite FP -4.59
Cc1cccc(-c2ccc([C@H]3[C@H]4CN(C(=O)Cc5ccccn5)CC(=O)N4[C@H]3CO)cc2)c1	IDE exosite FP -4.49
O=C(Nc1ccccc1F)N1CC(=O)N2[C@@H](CO)[C@@H](c3ccc(C#CC4CC4)cc3)[C@@H]2C1	none
O=C(C[C@H]1CC[C@@H](NC(=O)c2ccc(F)cc2)[C@H](CO)O1)NCCc1ccccc1	none
O=C(Nc1ccc(F)cc1)N1CC(=O)N2[C@H](C1)[C@H](c1ccc(C3=CCCC3)cc1)[C@@H]2CO	none
CCS(=O)(=O)Nc1ccc2c(c1)C(=O)N(C)[C@@H]1CC[C@@H](CC(=O)N[C@@H]3CCN(Cc4ccccc4)C3)O[C@H]1CO2	none
COc1ccc(-c2ccc([C@H]3[C@H]4CN(C(=O)Cc5ccccn5)CC(=O)N4[C@H]3CO)cc2)cc1	none
O=C(NC[C@@H]1[C@@H](c2ccccc2)[C@@H](CO)N1C(=O)Cc1cccnc1)C1CC1	none
CC(C)[C@@H]1COCc2cn(nn2)CC[C@H](Cc2ccc(-c3ccccc3)cc2)C(=O)N1	none
N#C[C@@H]1[C@@H](c2ccc(C#Cc3ccccc3F)cc2)[C@@H](CO)N1C(=O)C1CC1	none
